Measured values from the supplement of paper PMC10127200.
Where a name gives a salt, the structure may show the parent alone.

Tested on: DU145
Experiment: Euclidean distance of Cell Painting phenotypic profile (signed KS, 77 features) to DMSO centroid (dimensionless distance); 5 or 10 uM (library dependent); higher = stronger phenotypic change vs DMSO (phenoactivity)
Details: 48 h
In short: (§1)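 Five cancer lines, together with a healthy fibroblast line, received library compounds for 48 h at a library-dependent 10 or 5 uM and 0.1% DMSO final. Harmony then derived 77 features from confocal 20X images (9 fields/well) of the stained cells, scoring each as a signed Kolmogorov-Smirnov statistic against same-plate vehicle wells. After plate-position correction, correlation weighting and replicate averaging at the top dose, phenoactivity was taken as each profile's Euclidean distance to the median vehicle profile.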

| SMILES | Euclidean distance |
| --- | --- |
| CC(C)(CO)[C@@H](O)C(=O)NCCC(=O)O [D-Pantothenic acid] | 0.734 |
| CC(C)Cn1cnc2c(N)nc3ccccc3c21 [Imiquimod] | 0.652 |
| CCOc1ccc2nc(S(N)(=O)=O)sc2c1 [Ethoxzolamide] | 1.34 |
| CCOC(=O)Nc1cc(-c2ccc(C)c(NS(C)(=O)=O)c2)nn2c(C)nnc12 [Bromosporine] | 2.42 |
| CCN1CCN(C(=O)N[C@@H](C(=O)N[C@@H]2C(=O)N3[C@@H]2SC(C)(C)[C@@H]3C(=O)O)c2ccccc2)C(=O)C1=O [Piperacillin Sodium] | 0.884 |
| CCCCCCCCCCC[C@@H](C[C@@H]1OC(=O)[C@H]1CCCCCC)OC(=O)[C@H](CC(C)C)NC=O [Orlistat] | 0.901 |

Tested on: FB
Experiment: as above
Details: 48 h
In short: as §1

| SMILES | Euclidean distance |
| --- | --- |
| CN(C)CCOc1ccc(/C(=C(/CCCl)c2ccccc2)c2ccccc2)cc1 [Toremifene Citrate] | 1.97 |
| CS(=O)(=O)CCC#N [Dapansutrile (OLT1177)] | 0.633 |
| Nc1ccn([C@@H]2O[C@H](CO)[C@@H](O)C2(F)F)c(=O)n1 [Gemcitabine] | 2.91 |
| CCN1CCN(Cc2ccc(-c3cc4c(N[C@H](C)c5ccccc5)ncnc4[nH]3)cc2)CC1 | 2.96 |
| Cc1ccc(C(=O)Nc2ccc(CN3CCN(C)CC3)c(C(F)(F)F)c2)cc1C#Cc1cnc2cccnn12 | 1.08 |
| Cc1cc(CC(C)CC(C)(C)C)n(O)c(=O)c1 (stereo unspecified) [Piroctone Olamine] | 3.73 |
| CNC(=O)c1cc(Oc2ccc3nc(N[C@@H]4CCCC[C@H]4O)sc3c2)ccn1 | 1.9 |
| COc1ccccc1S(=O)(=O)Nc1ccc2c(c1)CN(C)C(=O)N2 | 2.84 |
| O=c1[nH]c(=O)n([C@H]2C[C@H](O)[C@@H](CO)O2)cc1I [Idoxuridine] | 1.41 |
| C[C@]12CCC(=O)C=C1CC[C@@H]1[C@@H]2[C@@H](O)C[C@@]2(C)[C@H]1CC[C@]2(O)C(=O)CO [Hydrocortisone] | 1.56 |
| CCOC(=O)[C@H](CCc1ccccc1)N[C@@H](C)C(=O)N1CCC[C@H]1C(=O)O [Enalapril Maleate] | 0.816 |
| O=S1(=O)CCN(CN2CCS(=O)(=O)NC2)CN1 [Taurolidine] | 1.04 |
| CC(=O)O[C@H]1Cc2ccccc2N(C(N)=O)c2ccccc21 [Eslicarbazepine Acetate] | 1.39 |
| C[C@]12CC[C@@H]3c4ccc(OC(=O)c5ccccc5)cc4CC[C@H]3[C@@H]1CC[C@@H]2O [Estradiol Benzoate] | 1.35 |
| Nc1nc(N)c(N=O)c(OCC2CCCCC2)n1 | 1.01 |
| CN1CCN(c2ccc3nc(-c4c(N)c5c(F)cccc5[nH]c4=O)[nH]c3c2)CC1 [Dovitinib (TKI-258) Dilactic Acid] | 4.28 |
| Cc1cccc(Oc2cnc(=O)[nH]c2)c1 | 1.47 |
| CC(C)(C)CC(C)(C)c1ccc(OCCOCC[N+](C)(C)Cc2ccccc2)cc1 [Benzethonium Chloride] | 1.82 |
| O=C(NC1CCNCC1)c1n[nH]cc1NC(=O)c1c(Cl)cccc1Cl | 4.13 |
| CCCNCC(O)COc1ccccc1C(=O)CCc1ccccc1 (stereo unspecified) [Propafenone HCl] | 1.36 |

| SMILES | Euclidean distance |
| --- | --- |
| CCCC(=O)Nc1ccc(OCC(O)CNC(C)C)c(C(C)=O)c1 (stereo unspecified) [Acebutolol HCl] | 1.3 |
| COC(=O)C1=CO[C@@H](O[C@@H]2O[C@H](CO)[C@@H](O)[C@H](O)[C@H]2O)[C@@H]2[C@@H](C)[C@@H](O)C[C@H]12 [Loganin] | 0.781 |
| NCCS [Cysteamine HCl] | 1.02 |
| Cc1nc(Nc2ncc(C(=O)Nc3c(C)cccc3Cl)s2)cc(N2CCN(CCO)CC2)n1 [Dasatinib Monohydrate] | 3.53 |
| N[C@@H]1CCCCN(c2c(F)cc3c(=O)c(C(=O)O)cn(C4CC4)c3c2Cl)C1 [Besifloxacin HCl] | 0.781 |
| N=C(N)NC(=O)c1nc(Cl)c(N)nc1N [Amiloride HCl dihydrate] | 1.58 |
| C[C@@H](Oc1ccc2[nH]nc(/C=C/c3cnn(CCO)c3)c2c1)c1c(Cl)cncc1Cl | 3.2 |
| Nc1ccc(S(=O)(=O)Nc2ccnn2-c2ccccc2)cc1 [Sulfaphenazole] | 0.58 |
| CC(C)CC(=O)Nc1n[nH]c2c1CN(C(=O)C1CCN(C)CC1)C2(C)C | 2.96 |
| O=C1NC(=O)C(=Cc2ccc(-c3ccc(F)cc3)o2)S1 (stereo in doubt) | 1.29 |
| Cn1c(=O)cc(N2CCC[C@@H](N)C2)n(Cc2cc(F)ccc2C#N)c1=O [Trelagliptin succinate] | 1.06 |
| CC[C@H]1OC(=O)C[C@@H](O)[C@H](C)[C@@H](O[C@@H]2O[C@H](C)[C@@H](O[C@H]3C[C@@](C)(O)[C@@H](O)[C@H](C)O3)[C@H](N(C)C)[C@H]2O)[C@@H](CC=O)C[C@@H](C)C(=O)/C=C/C(C)=C/[C@@H]1CO[C@@H]1O[C@H](C)[C@@H](O)[C@@H](OC)[C@H]1OC [Tylosin] | 0.794 |
| CN1C(N)=N[C@](C)(c2cc(NC(=O)c3ccc(F)cn3)ccc2F)CS1(=O)=O [Verubecestat (MK-8931)] | 0.675 |
| CC(=O)OCC(=O)[C@@]1(O)CC[C@H]2[C@@H]3CCC4=CC(=O)CC[C@]4(C)[C@H]3[C@@H](O)C[C@@]21C [Hydrocortisone acetate] | 1.96 |
| CC(C)(CO)[C@@H](O)C(=O)NCCC(=O)O [D-Pantothenic acid] | 1.08 |
| CC(C)Cn1cnc2c(N)nc3ccccc3c21 [Imiquimod] | 0.784 |
| CCOc1ccc2nc(S(N)(=O)=O)sc2c1 [Ethoxzolamide] | 1.35 |
| CCOC(=O)Nc1cc(-c2ccc(C)c(NS(C)(=O)=O)c2)nn2c(C)nnc12 [Bromosporine] | 4.35 |
| CCN1CCN(C(=O)N[C@@H](C(=O)N[C@@H]2C(=O)N3[C@@H]2SC(C)(C)[C@@H]3C(=O)O)c2ccccc2)C(=O)C1=O [Piperacillin Sodium] | 1.1 |
| CCCCCCCCCCC[C@@H](C[C@@H]1OC(=O)[C@H]1CCCCCC)OC(=O)[C@H](CC(C)C)NC=O [Orlistat] | 1.42 |
